# High-throughput results (PubChem BioAssay)
# Sampled rows, rich in hits. Any-hit rate of the full collection: about 2.7%.
# Nrf2 inh: Nrf2 qHTS screen for inhibitors; A549 ARE-Fluc reporter, luciferase luminescence, 18-24 h; Potency, µM (highest dose often 46 µM), usual class: inhibitors; 360,000 compounds, 2.1% hits; AID 504444, 2011; note: nearly all actives have a fitted effect of over 60% in size
#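 In this cell-based qHTS, ARE-driven firefly luciferase in A549 cells reports Nrf2 activity; the luminescent signal after BugLite lysis is the measured value, with a prior CellTiter-Fluor read for cell health.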
# ERG Ets-DNA blk: qHTS for Small Molecule Inhibitors of the ERG Ets/DNA interaction | fluorescence polarization, His-ERG Ets domain / labelled DNA | Potency, µM (highest dose often 76.9 µM), actives largely listed as inhibitors | 370,000 compounds, 0.028% hits | AID 624246, 2012 | Transcriptional regulator ERG (Homo sapiens), P11308; active = well fitted inhibition curve with a large enough effect in the polarisation, with a control signal flat; inconclusive = small, poorly fitted or top-dose-only effect, or effect the other way, or a change in a side signal; inactive = no such curve, though single readings can be large or run the other way; the % refers to the polarisation;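 note: polarization taken with two DNA probes labelled with fluorescein and Texas red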
# Target sequence (P11308 whole entry, looked up, the tested form may be a part): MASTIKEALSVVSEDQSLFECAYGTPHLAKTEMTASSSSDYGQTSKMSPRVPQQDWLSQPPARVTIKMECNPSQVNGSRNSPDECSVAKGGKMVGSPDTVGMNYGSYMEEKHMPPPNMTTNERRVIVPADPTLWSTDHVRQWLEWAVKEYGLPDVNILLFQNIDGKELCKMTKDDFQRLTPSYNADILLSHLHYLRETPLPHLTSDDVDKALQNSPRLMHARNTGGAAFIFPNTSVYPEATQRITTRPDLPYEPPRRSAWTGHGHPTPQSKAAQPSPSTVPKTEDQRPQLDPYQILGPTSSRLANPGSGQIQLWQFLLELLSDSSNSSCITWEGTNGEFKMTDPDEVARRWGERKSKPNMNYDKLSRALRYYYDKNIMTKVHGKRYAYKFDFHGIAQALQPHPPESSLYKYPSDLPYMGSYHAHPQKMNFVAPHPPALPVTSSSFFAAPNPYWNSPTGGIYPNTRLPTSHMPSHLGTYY
#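 His-tagged ERG Ets domain (1 uM in the protein solution; 300mM KCl, 50mM Tris-HCl, 1mM EDTA, 1mM DTT, pH 7.5) received compound, then a probe mix of 5 nM fluorescein-DNA and 100nM Texas-615-DNA. Fluorescence polarization was read for both dyes.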
# 12-LOX inh: Primary qHTS assay for inhibitors of human arachidonate 12S-lipoxygenase (ALOX12): Round 2; purified 12hLO, xylenol orange hydroperoxide absorbance; AID 1671190, 2021; Potency, µM (titrated, usually from 108 µM), hits mostly inhibitors; Polyunsaturated fatty acid lipoxygenase ALOX12 (Homo sapiens), P18054; 580,000 compounds, 1.1% hits
#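 Hydroperoxide product was detected by ferrous iron/xylenol orange as the 573 to 405 nm absorbance ratio. Arachidonic acid at 40 uM (final) was turned over for 30 min at room temperature by 150 nM human 12hLO, pH 7.0 Hepes buffer, after 15 min compound preincubation.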
# LDHA block: qHTS assay for inhibitors of human lactate dehydrogenase. L-lactate dehydrogenase A chain (Homo sapiens), P00338. purified LDHA, NADH/diaphorase-resazurin fluorescence; stronger effect = lower value. activity change, % (values are at about 110 or 230 µM). 480,000 compounds, 0.15% hits. AID 1347041, 2019; in the data active = activity change below about -30%; inconclusive = mostly about -25% to -30%
#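 Remaining NADH was detected by diaphorase (0.133 mg/mL) converting 37 µM resazurin to fluorescent resorufin, read at 0 and 20 minutes. The preceding 5-minute room-temperature reaction used 2 nM LDHA, 0.2 mM sodium pyruvate and 0.06 mM NADH at pH 7.4.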
# A549 viability: Nrf2 qHTS screen for inhibitors: counterscreen for cytotoxicity | A549 ARE-Fluc cells, CellTiter-Fluor viability, 18-24 h | AID 504648, 2011 | 390,000 compounds, 0.16% hits | Potency, µM (titrated, usually from 46 µM), hits mostly inhibitors
#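 Cytotoxicity counterscreen: CellTiter-Fluor fluorescence was measured in A549 ARE_Fluc cells after 18-24 h of compound exposure in a concentration series. The subsequent BugLite luminescent read reports ARE-luciferase activity.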
# Nrf2 ARE act: qHTS of Nrf2 Activators. AREc32 ARE-luciferase reporter (MCF7-derived line), luminescence, 24 h. Potency, µM (top dose mostly 46.1 µM), hits mostly activators. 410,000 compounds, 0.31% hits; note: nearly all actives have a fitted effect of over 65% in size
#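 AREc32_Fluc, 1000 cells/well, OPTI-MEM + 5% FBS, o/n 37 deg C 5% CO2; 23 nL cpd by pin tool, 24 hr; Steady-Glo 30 min RT, luminescence.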
# Hits are given with their value; . = inactive; ? = inconclusive; / = not tested or not shown; ! = repeats disagree; [ ] = remark or other dose. Unless noted, calls come from the whole dose curve; as a rule, active = well fitted curve in the direction sought with a large enough effect; inconclusive = small, poorly fitted or top-dose-only effect, or another doubt; inactive = no such curve, though single readings can be large; an effect the other way counts as inactive or inconclusive.
SMILES,Nrf2 inh,ERG Ets-DNA blk,12-LOX inh,LDHA block,A549 viability,Nrf2 ARE act
CC(C)COc1ccc(Nc2ncnc3ccc(Br)cc23)cc1,.,.,.,.,.,.
CCN1CCN(c2cc(C)c3cc(NC(=O)c4cc(OC)c(OC)c(OC)c4)ccc3n2)CC1,/,.,?,.,.,.
O=C(Nc1sc2c(c1C(=O)O)CCCCC2)c1ccco1,?,.,.,-42!,.,.
Oc1cccc(Nc2nc(NCC3CCCO3)c3ccccc3n2)c1 (stereo not drawn),.,.,/,.,.,.
CCN(CC)CCNC(=O)c1ccc2c(c1NCCO)C(=O)c1ccccc1C2=O,3.3µM,.,.,.,?,.
N#C/C(=C\c1cccc([N+](=O)[O-])c1)c1ccccn1,.,.,.,.,.,3.5µM
Cc1ccc(Sc2c(C)nn(C(=O)C3CC3)c2C)cc1,.,.,.,.,.,.
COc1ccc(-c2cc(-c3cccc(OC)c3OC)cn3cncc23)cc1,/,/,70.8µM,/,/,/
COc1cc(/C=C(\C#N)C(N)=C(C#N)C#N)cc(Cl)c1O,/,/,?,.,/,/
CCc1ccc(NC(=O)C(C)OC(=O)c2ccc(NS(=O)(=O)c3ccc(C)c([N+](=O)[O-])c3)cc2)cc1 (stereo not drawn),20.6µM,.,?,.,?,.
CCCCCC1c2cc(c(O)cc2O)C(CCCCC)c2cc(c(O)cc2O)C(CCCCC)c2cc(c(O)cc2O)C(CCCCC)c2cc1c(O)cc2O (stereo not drawn),/,/,.,.,/,/
COc1cc(OC)c(OC)cc1/C=C/c1cc[n+](C)c2ccccc12,/,/,/,.,/,/
CCN1CCN(Cc2ccc(NC(=O)c3ccc(C)c(NC(=O)c4nccn4C)c3)cc2C(F)(F)F)CC1,.,.,.,.,.,.
Cc1ccc(N/N=C/c2cccnc2)cc1,.,.,39.8µM,.,.,.
CC(=O)Nc1ccc(SC2CCCC2)cc1,/,/,?,.,/,/
Cc1cccc(OCC(O)CN2CCCN(c3ccc(C(F)(F)F)cn3)CC2)c1 (stereo not drawn),/,/,13µM,.,/,/
CNC(=O)c1ccc(CN2C(=O)C(C)=C(c3ccc(C)c(C)c3)S2(=O)=O)cc1,/,/,.,.,/,/
O=C(c1ccco1)N(CCC(c1ccccc1)c1ccco1)Cc1ccco1 (stereo not drawn),.,.,17.8µM,.,.,.
CC(C)OCCCNC(=O)c1ccc(-n2c(-c3ccccc3)cc3c2CCCC3)cc1,?,.,?,.,?,?
Cc1cccc(NNC(=O)C(=O)NNc2cccc(C)c2)c1,.,.,1.41µM,.,.,.
COc1ccc(Nc2nc(C)c(C(C)=O)s2)cc1,/,/,44.7µM,.,/,.
CCC(C)NC(=O)C1=Cc2sc3c(c2CS1)CCCC3 (stereo not drawn),/,/,14.1µM,.,/,/
CN(C)c1ccnc(Oc2ccc(Cl)cc2)c1C#N,.,/,?,.,.,.
COC(=O)C(C)Oc1ccc2c(=O)c(-c3ccc4c(c3)OCCO4)coc2c1 (stereo not drawn),/,/,.,-34,/,/
CCN1CCN(c2nc(Nc3ccc(OC)cc3)c3nccnc3n2)CC1,/,/,.,.,/,/
SMILES,Nrf2 inh,ERG Ets-DNA blk,12-LOX inh,LDHA block,A549 viability,Nrf2 ARE act
CC(C)(C)Cc1nnc(NC(=O)CSc2ccccc2)s1,?,.,18µM,.,.,.
Cn1c(-c2cccc(Br)c2)cnc1NCc1cccc(F)c1,.,.,11.2µM,.,.,.
CCc1cc(C(c2ccccc2OC)N2CCN(C)CC2)c(NC(=O)c2ccco2)s1 (stereo not drawn),/,/,39.8µM,.,/,/
CC(=O)n1cc([C@@H]2C=C(C(=O)N3CCN(C)CC3)O[C@H](OCc3ccc(CO)cc3)C2)c2ccccc21,.,.,.,.,.,.
CCN(CC)CCn1c2ccccc2c2n[nH]c(=S)nc21,.,.,32µM,.,.,.[9.22 µM]
COc1ccc(CN2CCN(CCSc3ccc(C)cc3)CC2)c(OC)c1OC,.,.,?,-37.5,.,.
COc1ccc(NC(=O)Cn2cccc2-c2nc(-c3ccccc3)no2)cc1OC,/,/,.,/,/,/
O=C(Nc1cccc(NC(=O)c2cccs2)c1)c1cccnc1,.,.,.,.,.,13µM
C[C@@H](C(=O)Nc1ccc2ccccc2c1)[C@@H]1C[C@@]1(C)[C@@H](NC(=O)c1ccccc1)c1ccccc1,.,.,.,.,.,.
Cc1cc(NC(=O)C(Cl)c2ccccc2)no1 (stereo not drawn),?,.,?,.,.,12.6µM
Cc1ccc(NC(=O)CN(C)C(=O)C2CCN(c3ccc(C#N)cn3)CC2)cc1,/,/,.,.,/,/
Cc1ccc(NC(=O)C2CCCN(c3ncnc4onc(C)c34)C2)cc1Cl (stereo not drawn),13µM,.,.,.,?,.
COc1ccc(C(O)c2nccc3cc(OC)c(OC)cc23)cc1OC (stereo not drawn),21µM,.,.,.,.,.
CC(C)(C)c1ccc(-c2noc(CCC(=O)Nc3cccnc3)n2)cc1,0.259µM,.,.,.,.,.
COc1ccc(C(=O)C(Cl)C(=O)c2ccc(OC)cc2)cc1,/,/,?,.,/,/
Cc1ccc2nc(CSc3nnc(N4CCCC4)n3-c3ccccc3Cl)cn2c1,/,/,.,.,/,/
Cc1cc(C)cc(C(=O)NC(=S)Nc2ccc3c(c2)OCCO3)c1,?,.,6.31µM,.,.,.
Cc1cccc(Nc2nc(-c3ccc4c(c3)CCN4S(C)(=O)=O)cs2)c1,/,/,35µM,.,/,/
Cc1ccc(C2CC2C(=O)NNC(=S)Nc2ccc(Cl)cc2)cc1 (stereo not drawn),.,.,45µM,.,.,.
Cc1ccc(-n2nc3c(=O)n(C(C)C(=O)NCCc4cccs4)nc(C)c3c2C)cc1 (stereo not drawn),12µM,.,/,.,.,.
COc1ccc(OC)c(N(CCN2C(=O)c3ccccc3C2=O)C(=O)CCl)c1,/,/,.,.,/,12.6µM
COc1ccc2c(c1)CCCC(Br)C2=O (stereo not drawn),.,.,40µM,.,.,.
O=C(O)Cn1ccc2cc(OCc3cccc(-c4ccncc4)c3)cnc21,/,/,.,/,/,/
COc1ccccc1N(C)S(=O)(=O)c1ccc(C(=O)NCC(C)C)cc1,?,.,.,.,.,.
CN(C)CCCNc1oc(-c2cccs2)nc1C#N,/,/,.,.,/,/
O=[N+]([O-])c1ccc(C=NNC(=S)NN=Cc2ccc([N+](=O)[O-])cc2)cc1,.,.,?,.,?,.
COc1ccc(CNC(=O)CCc2cn(Cc3cc(C)ccc3C)c3ccccc23)cc1OC,23.1µM,.,.,.,.,.
N#CC1=C(N)Oc2ccc3ccccc3c2C1c1cccnc1 (stereo not drawn),?,.,.,.,.,.
c1ccc(-c2ccc(CNCc3ccco3)cc2)cc1,/,/,?,.,/,/
O=C(O)c1ccccc1Nc1cc(Cl)ccc1C(=O)O,/,/,.[12.5 µM],/,/,/
